Measured values as given in PubChem BioAssay (NCATS).
Records with an inconclusive call do not appear. Activity calls are given as the source filed them. Unless noted, calls follow the shape of the dose curve; as a rule, active = well fitted curve in the direction sought with a large enough effect; inconclusive = small, poorly fitted or top-dose-only effect, or another doubt; inactive = no such curve, though single readings can be large; an effect the other way counts as inactive or inconclusive.

Key:
[1] = P-glycoprotein substrates identified in KB-8-5-11 adenocarcinoma cell line, qHTS therapeutic library screen (AID 1346987); also: nearly all actives have a fitted effect of over 65% in size; also: potency is read from the fitted curve at half-maximal effect
In short: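 Compounds are pinned in dose-response onto KB-8-5-11 cells (500 cells/well, colchicine-free medium) and left 72 h at 37 degree C. CellTiter-Glo luminescence then yields AC50 values.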

[2] = Primary qHTS for inhibitors of nuclear receptor binding SET domain protein 2 (NSD2) in an isogenic RCH-ACV NSD2 p.E1099K mutant (9B) (AID 1645876); also: potency is read from the fitted curve at half-maximal effect; nearly all actives have a fitted effect of over 70% in size
[3] = Primary qHTS for inhibitors of nuclear receptor binding SET domain protein 2 (NSD2) in an RCH-ACV wild type WT cells (2C) (AID 1645877); also: potency is read from the fitted curve at half-maximal effect; nearly all actives have a fitted effect of over 70% in size
[4] = molecular target: Glutathione peroxidase 1 (Homo sapiens) (UniProt P07203); test: Primary qHTS Assay for Inhibitors of Recombinant Selenoprotein Glutathione Peroxidase 1 (GPX1) (AID 1845191); also: nearly all actives have a fitted effect of over 65% in size; also: potency is read from the fitted curve at half-maximal effect
In short: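 NADPH consumption tracked by fluorescence at 340/450 nm between t=0 and t=15 min, room temperature. Final mix: 10 nM GPX1, 100 nM glutathione reductase, 1 mM GSH, 0.5 mM NADPH, 0.5 mM cumene hydroperoxide, 0.01% BSA; 30 min compound–enzyme preincubation.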

[5] = qHTS drug screen for cell cycle checkpoint inhibitors in PARPi-resistant BRCA-mutant ovarian cancer cell lines. (AID 1963452; calls by dose curve); conditions: PEO1/OlaR viability, CellTiter-Glo luminescence, 96 h, stronger effect = lower value
In short: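 PEO1, PEO4 and PEO1/OlaR ovarian cancer cells, 600 per well, exposed 96 h at 37C to a dilution series. Viability read by CellTiter-Glo luminescence, normalized to DMSO and empty wells; activity summarized as Z-AUC.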

[6] = molecular target: Catechol O-methyltransferase (Homo sapiens) (UniProt P21964); test: Confirmatory Screen for Target Class Profiling of Small Molecule Inhibitors of Methyltransferases (AID 1745852; calls by dose curve; also: potency is read from the fitted curve at half-maximal effect); conditions: MTase-Glo luminescence, SAH detection, recombinant enzyme; measured here: COMT max response; stronger effect = lower value
[7] = molecular target: Guanidinoacetate N-methyltransferase (Homo sapiens) (UniProt Q14353); test: as above; conditions: activity change, negative = inhibition: at 57.3 µM (top of the series) unless noted
[8] = molecular target: Nicotinamide N-methyltransferase (Homo sapiens) (UniProt P40261); test: as above; conditions: MTase-Glo luminescence, SAH detection, recombinant enzyme; measured here: NNMT max response; stronger effect = lower value
[9] = molecular target: Phenylethanolamine N-methyltransferase (Homo sapiens) (UniProt P11086); test: as above; conditions: MTase-Glo luminescence, SAH detection, recombinant enzyme; measured here: PNMT max response; stronger effect = lower value
Sequence of Phenylethanolamine N-methyltransferase (Homo sapiens) (P11086 whole entry, looked up): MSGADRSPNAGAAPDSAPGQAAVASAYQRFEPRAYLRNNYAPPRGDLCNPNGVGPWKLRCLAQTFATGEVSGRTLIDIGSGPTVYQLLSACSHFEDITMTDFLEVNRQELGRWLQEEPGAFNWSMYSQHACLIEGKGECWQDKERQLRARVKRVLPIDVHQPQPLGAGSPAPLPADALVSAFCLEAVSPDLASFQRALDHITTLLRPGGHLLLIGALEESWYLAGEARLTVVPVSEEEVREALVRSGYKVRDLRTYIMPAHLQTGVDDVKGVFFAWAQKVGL

Sequence of Glutathione peroxidase 1 (Homo sapiens) (P07203 whole entry, looked up): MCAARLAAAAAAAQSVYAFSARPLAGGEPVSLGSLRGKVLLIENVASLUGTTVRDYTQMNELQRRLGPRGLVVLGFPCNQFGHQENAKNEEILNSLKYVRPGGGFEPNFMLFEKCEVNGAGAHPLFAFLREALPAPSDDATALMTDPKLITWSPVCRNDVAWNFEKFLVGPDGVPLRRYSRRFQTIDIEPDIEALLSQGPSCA
Sequence of Catechol O-methyltransferase (Homo sapiens) (P21964 whole entry, looked up): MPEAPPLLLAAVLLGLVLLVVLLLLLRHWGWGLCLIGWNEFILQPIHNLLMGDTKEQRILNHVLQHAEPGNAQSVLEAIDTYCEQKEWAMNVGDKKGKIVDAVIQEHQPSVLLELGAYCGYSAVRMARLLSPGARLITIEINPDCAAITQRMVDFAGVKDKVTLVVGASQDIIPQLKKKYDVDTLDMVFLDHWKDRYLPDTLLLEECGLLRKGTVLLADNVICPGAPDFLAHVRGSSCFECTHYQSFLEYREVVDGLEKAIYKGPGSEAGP
Sequence of Nicotinamide N-methyltransferase (Homo sapiens) (P40261 whole entry, looked up): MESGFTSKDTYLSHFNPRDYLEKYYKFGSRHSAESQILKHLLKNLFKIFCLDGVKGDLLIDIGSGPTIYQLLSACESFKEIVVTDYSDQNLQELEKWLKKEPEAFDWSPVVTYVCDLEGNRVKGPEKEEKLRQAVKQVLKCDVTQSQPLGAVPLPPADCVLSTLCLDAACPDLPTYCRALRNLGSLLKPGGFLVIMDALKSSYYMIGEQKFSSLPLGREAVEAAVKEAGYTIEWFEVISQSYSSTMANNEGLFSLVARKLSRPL

SMILES: CN[C@@H]1C[C@H]2O[C@@](C)([C@@H]1OC)n1c3ccccc3c3c4c(c5c6ccccc6n2c5c31)C(=O)N[C@H]4O
- Potency [1]: 841 nM (active)
- Potency [2]: 21.5 nM (active)
- Potency [3]: 30.3 nM (active)
- outcome [4]: inactive [at 9.52 µM]
- Z-AUC [5]: -0.878 (inactive)
- Z-AUC ([5]; measured here: PEO1 parental Z-AUC): -0.367
- Z-AUC ([5]; measured here: PEO4 Z-AUC): -0.638

SMILES: COc1cc(/C=C\c2ccc(O)cc2)cc(OC)c1
- Potency [1]: inactive
- Potency [2]: 6510 nM (active)
- Potency [4]: inactive

SMILES: O=C1c2ccccc2-c2nc3nnnn3nc21 (tested in a mixture with another compound)
- Potency [1]: 920 nM (active)
- Potency [2]: 82 nM (active)
- Potency [3]: 184 nM (active)
- activity [6]: -95.2%
- Potency [7]: 482 nM (active)
- activity [8]: -67.5%
- activity [9]: -24.7%
- Potency [4]: 16100 nM (active)
